Experimental data as given in PubChem BioAssay AID1159580 (chemical genetic matrix, 2015).
“And” between values parts separate entries of the source, which are not always exact repeats. Identical values can stand only once. The whole screen tested about 5,500 compounds, of which about 2,000 (36%) were called active. About 18% were inconclusive and are not listed. No stated cut-off is given here; in the data, active means normalized growth mostly below about 0.91 (no sharp cut-off); inconclusive means no clear call, values can overlap the other calls; inactive means mostly above about 0.92. Some of the results follow.

Experiment: chemical genetic growth profiling, strain panel (AID 1159580);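 further: tested at 20 µM; growth read once vehicle control cultures reached saturation at 30 °C; 1 = growth at the plate median or of vehicle wells; lower values mean less growth of the strain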
Settings: S. cerevisiae deletion strains, growth OD

Measured: normalized growth

CCCN(CCC)c1c([N+](=O)[O-])cc(C(F)(F)F)cc1[N+](=O)[O-]
inactive: locus YAL013W, strain DEP1, active compounds read low 1.02 | locus YAL021C, strain ccr4, active compounds read low 1 | locus YAL026C, strain drs2, active compounds read low 0.999 | locus YAL030W, strain snc1, active compounds read low 1 | locus YBL061C, strain skt5, active compounds read low 1.01 | locus YBR009C, strain hhf1, active compounds read low 0.995 | locus YBR021W, strain FUR4, active compounds read low 1.03 | locus YBR023C, strain chs3, active compounds read low 1.01 | locus YBR171W, strain sec66, active compounds read low 0.985 | locus YBR229C, strain ROT2, active compounds read low 1 | locus YBR231C, strain swc5, active compounds read low 1.02 | locus YBR279W, strain paf1, active compounds read low 1.01 | locus YCL011C, strain gbp2, active compounds read low 0.97 | locus YCL016C, strain dcc1, active compounds read low 1 | locus YCL029C, strain bik1, active compounds read low 1.01 | locus YCL061C, strain MRC1, active compounds read low 0.984 | locus YCL069W, strain vba3, active compounds read low 0.977 | locus YCR088W, strain abp1, active compounds read low 0.976 | locus YDL005C, strain med2, active compounds read low 1.01 | locus YDL035C, strain GPR1, active compounds read low 1.04 | locus YDL040C, strain nat1, active compounds read low 1 | locus YDL074C, strain BRE1, active compounds read low 1.04 | locus YDL101C, strain DUN1, active compounds read low 0.997 | locus YDL134C, strain PPH21, active compounds read low 0.995 | locus YDL185W, strain tfp1, active compounds read low 1.02 | locus YDL192W, strain arf1, active compounds read low 1.02 | locus YDR001C, strain nth1, active compounds read low 0.981 | locus YDR069C, strain doa4, active compounds read low 1.02 | locus YDR101C, strain arx1, active compounds read low 1.01 | locus YDR137W, strain rgp1, active compounds read low 0.957 | locus YDR150W, strain NUM1, active compounds read low 1.02 | locus YDR159W, strain sac3, active compounds read low 0.989 | locus YDR162C, strain NBP2, active compounds read low 1 | locus YDR195W, strain ref2 0.987 | locus YDR297W, strain sur2, active compounds read low 1 | locus YDR318W, strain mcm21, active compounds read low 1.01 | locus YDR334W, strain swr1, active compounds read low 0.994 | locus YDR335W, strain msn5, active compounds read low 1.01 | locus YDR388W, active compounds read low 1 | locus YDR392W, strain spt3, active compounds read low 0.919 | locus YDR502C, strain sam2, active compounds read low 1.02 | locus YEL003W, strain gim4, active compounds read low 0.974 | locus YEL037C, strain rad23, active compounds read low 0.988 | locus YEL061C, strain CIN8 (second series), active compounds read low 0.981 | locus YEL061C, strain CIN8, active compounds read low 1.01 | locus YER015W, strain faa2, active compounds read low 1.01 | locus YER016W, strain bim1, active compounds read low 1 | locus YER110C, active compounds read low 1.01 | locus YER111C, strain swi4, active compounds read low 0.98 | locus YER155C, strain BEM2 (second series), active compounds read low 1 | locus YER155C, strain BEM2, active compounds read low 1.01 | locus YER167W, strain BCK2, active compounds read low 0.997 | locus YFR010W, strain ubp6, active compounds read low 0.996 | locus YGL078C, strain dbp3, active compounds read low 1.01 | locus YGL086W, strain mad1, active compounds read low 1.01 | locus YGL167C, strain pmr1, active compounds read low 1.01 | locus YGL173C, strain kem1, active compounds read low 1.02 | locus YGL227W, strain vid30, active compounds read low 0.982 | locus YGL240W, strain doc1, active compounds read low 1.05 | locus YGL248W, strain PDE1, active compounds read low 0.99 | locus YGL253W, strain hxk2, active compounds read low 1.01 | locus YGR078C, strain PAC10, active compounds read low 1.02 | locus YGR135W, strain pre9, active compounds read low 1.02 | locus YGR229C, strain SMI1, active compounds read low 1.01 | locus YGR252W, strain gcn5, active compounds read low 1.05 | locus YHR013C, strain ard1, active compounds read low 1.06 | locus YHR027C, strain rpn1, active compounds read low 1.03 | locus YHR030C, strain SLT2, active compounds read low 1.01 and 0.97 | locus YHR079C, strain IRE1 (second series), active compounds read low 1.02 | locus YHR079C, strain IRE1, active compounds read low 0.979 | locus YHR094C, strain hxt1, active compounds read low 1.01 | locus YHR129C, strain ARP1, active compounds read low 0.99 | locus YHR142W, strain chs7, active compounds read low 0.975 | locus YHR200W, strain rpn10, active compounds read low 1.01 | locus YIL066C, strain RNR3, active compounds read low 1.02 | locus YIL073C, strain SPO22, active compounds read low 1.04 | locus YIL125W, strain kgd1, active compounds read low 1 | locus YIR030C, strain dcg1, active compounds read low 1.01 | locus YJL092W, strain hpr5, active compounds read low 0.976 | locus YJL095W, strain BCK1 (second series), active compounds read low 1.01 | locus YJL095W, strain BCK1, active compounds read low 0.99 and 0.98 | locus YJL115W, strain asf1, active compounds read low 0.998 | locus YJL129C, strain trk1, active compounds read low 0.96 | locus YJL134W, strain LCB3, active compounds read low 1 | locus YJL154C, strain vps35, active compounds read low 0.978 | locus YJL164C, strain tpk1, active compounds read low 0.991 | locus YJL166W, strain qcr8, active compounds read low 1.02 | locus YJL168C, strain set2, active compounds read low 1.01 | locus YJL187C, strain SWE1 (second series), active compounds read low 1.02 | locus YJL187C, strain SWE1, active compounds read low 1.01 | locus YJR043C, strain POL32, active compounds read low 1.01 | locus YJR066W, strain TOR1, active compounds read low 0.914
